Data on 12 molecules can be found in PubChem BioAssay (NCI).

Holding throughout (assay): NCI-60 one-dose screen, 48 h (100 = growth as untreated, 0 = no growth, -100 = all killed)
The test system of assay [1] is SK-MEL-2 melanoma. The conditions noted are these: 10 µM.
Assay [2] relates to EKVX NSCLC. Particulars: 10 µM.
Assay [3] has as its system SN12C renal. The conditions noted are these: 10 µM.
Assay [4] relates to UO-31 renal. The conditions noted are these: 10 µM.
The test system of assay [5] is TK-10 renal.
Assay [6] deals with ACHN renal. The conditions noted are these: 10 µM.
For assay [7], the system named is CAKI-1 renal. The conditions noted are these: 10 µM.
Assay [8] has as its system A498 renal. The conditions noted are these: 10 µM.
The subject of assay [9] is CCRF-CEM leukemia. The conditions noted are these: 10 µM.
Assay [10] concerns MOLT-4 leukemia. Particulars: 10 µM unless noted.
The test system of assay [11] is RPMI-8226 leukemia. Particulars: 10 µM.
Assay [12] concerns OVCAR-8 ovarian. Particulars: 10 µM.
The test system of assay [13] is OVCAR-5 ovarian. Particulars: 10 µM.
In assay [14] the test system is OVCAR-4 ovarian. Particulars: 10 µM.
The test system of assay [15] is SK-OV-3 ovarian. The conditions noted are these: 10 µM.
For assay [16], the system named is IGROV1 ovarian. Particulars: 10 µM.
The test system of assay [17] is HS 578T breast. Particulars: 10 µM.
Assay [18] has as its system NCI/ADR-RES ovarian. The conditions noted are these: 10 µM.
Assay [19] has as its system SR leukemia. The conditions noted are these: 10 µM.

“And” between values parts separate entries of the source, which are not always exact repeats. Identical values can stand only once. Compounds without any hit were thinned out: in the full panel of roughly 83,000, 20% have a hit.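 Percent growth is the endpoint: 0 to 100 indicates growth inhibition (40 means 60% inhibition), 0 means no net growth, and negative values indicate cell death.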 The source made the active and inactive calls. Rule for the calls: active = growth percent below 10; inactive = the rest.

Turning to `COc1ccc2oc(-c3ccc(Cl)cc3)c(N3CCN(C)CC3)c2c1`, the growth in [1] was -15.9% (active); in [2], 50.7% (inactive); in assay [3] it was 37.2% (inactive); in assay [4] it was -5.46% (active); in assay [5] (10 µM), -1.47% (active); in assay [6], 4.13% (active). Moreover, the growth in assay [7] was -11.6% (active); in assay [8], 52.4% (inactive); in assay [9] it was -12.6% (active); in assay [10], 12.5% (inactive); in [11], -10.3% (active); in assay [12] it was 31.8% (inactive). For the same molecule, the growth is 2.8% (active) in [13]; 78.2% (inactive) in assay [14]; 55.1% (inactive) in assay [15]; -87.5% (active) in [16]; 28.3% (inactive) in assay [17]; -10.9% (active) in assay [18].
Turning to `ClCCn1c(CCl)nc2ccc(Cl)cc21`, the growth in [1] is -56% (active); in assay [3], -47% (active); in assay [4], -82.6% (active); in assay [5] (10 µM) it was -30.6% (active); in [6] it was -68.8% (active); in assay [7] it was -28.5% (active). In addition, the growth in assay [8] was 1.48% (active); in [9] it was -46.8% (active); in assay [10] it was -52.7% (active); in assay [19], -32.4% (active); in assay [11], -22.2% (active); in assay [12], -33% (active). Further, the growth in [13] is -22.9% (active); in assay [14] it was -18.9% (active); in assay [16], -62.5% (active); in [17], -10.9% (active); in assay [18] it was 2.35% (active).
As for `Clc1c(Cl)c(Cl)c2c(nnn2C2CCCO2)c1Cl` (stereo not given), in assay [5] (100 µM), the growth is -9.89% (active) and -74.8% (active).
In the case of `CN(CC(=O)O)c1ccc(/C=C/c2ccnc3ccccc23)cc1`, the growth was 89% (inactive) in assay [1]; 69.6% (inactive) in assay [2]; 85.2% (inactive) in assay [3]; 61.7% (inactive) in [4]; 98.7% (inactive) in assay [5] (10 µM); 89.1% (inactive) in assay [6]. In addition, the growth is 92.9% (inactive) in [7]; 97.1% (inactive) in assay [8]; 66.8% (inactive) in assay [9]; 34.4% (inactive) in [10]; 70.4% (inactive) in assay [11]; 80% (inactive) in assay [12]. Further, the growth is 123% (inactive) in assay [13]; 86.2% (inactive) in assay [14]; 91.3% (inactive) in [15]; 77.4% (inactive) in assay [16]; 84.6% (inactive) in assay [17]; 89.3% (inactive) in assay [18].
Take `C=C(C)[C@@H]1CCc2c(O)c(O)c(=O)cc(C)c2C1`: the growth in assay [5] (100 µM) is -17% (active) and -96.5% (active).
The same measure, in the same setting: to `N#CC(=S)Nc1cccc(Cl)c1` belongs 5.57% (active) and -9.55% (active).
For the molecule `C=C1N(C)c2ccc(Cl)cc2C1(C)C`, the growth in assay [1] was 101% (inactive); in [2], 25.2% (inactive); in assay [3], 54.8% (inactive); in assay [4], 78.5% (inactive); in assay [5] (10 µM), 83.8% (inactive); in [6], 94.9% (inactive). The growth was 84.1% (inactive) in [8]; 42.2% (inactive) in assay [9]; 35.8% (inactive) in [10]; -13.2% (active) in [11]; 67.9% (inactive) in assay [12]; 82.9% (inactive) in [13]. In addition, the growth in [14] was 60.7% (inactive); in [15], 82% (inactive); in assay [17], 49.8% (inactive); in assay [18], 95.8% (inactive).
On to `COc1ccc(N)c2c1C(=O)c1ccccc1C2=O`, for which the growth in assay [1] is 99.5% (inactive); in assay [2], 106% (inactive); in [3] it was 93.9% (inactive); in [4], 68.5% (inactive); in [5] (10 µM) it was 102% (inactive); in [6], 96.9% (inactive). Besides, the growth in assay [7] was 74% (inactive); in [8] it was 93.4% (inactive); in assay [9], 89.9% (inactive); in assay [10] it was 67% (inactive); in assay [11], 88.9% (inactive); in assay [12] it was 95.7% (inactive). For the same molecule, the growth was 103% (inactive) in assay [13]; 109% (inactive) in assay [14]; 89.4% (inactive) in [15]; 88.7% (inactive) in assay [16]; 107% (inactive) in assay [17]; 110% (inactive) in assay [18].
Consider `O=C1c2ccccc2CCC1(Br)Br`, for which the growth in assay [3] is 28.3% (inactive); in assay [4] it was 28% (inactive); in assay [5] (10 µM) it was -11% (active); in [6], -95.2% (active); in assay [7], 18.7% (inactive); in assay [8], 70.8% (inactive). Moreover, the growth is -22.2% (active) in assay [9]; -13.4% (active) in assay [10]; 0.0746% (active) in assay [19]; 1.08% (active) in [11]; 38.6% (inactive) in assay [12]; 25.8% (inactive) in assay [13]. Besides, the growth in assay [14] was -27.5% (active); in assay [15], 95% (inactive); in [16] it was 88.4% (inactive); in [17], 69.4% (inactive); in assay [18] it was 19.3% (inactive).
Take `O=C(CCc1ccccc1)ON1C(=S)C(c2ccccc2)(c2ccccc2)N=C1Sc1ccccc1`: the growth in [5] (100 µM) is 28.6% (inactive) and 7.58% (active).
On to `COc1cc(N)ccc1Nc1c2ccccc2nc2ccccc12`, for which the growth is 109% (inactive) in assay [1]; 81% (inactive) in assay [3]; 50.6% (inactive) in assay [4]; 88.3% (inactive) in [5] (10 µM); 88.6% (inactive) in assay [6]; 70.5% (inactive) in assay [7]. Further, the growth in assay [8] was 87.3% (inactive); in assay [10], 2.72% (active); in [19], 10.1% (inactive); in [12] it was 66.1% (inactive); in [13] it was 110% (inactive); in assay [14] it was 5.09% (active). Moreover, the growth in [15] was 93.9% (inactive); in [16] it was 60.8% (inactive); in [17], 102% (inactive); in assay [18], 92.7% (inactive).
As to `CN(C)CCNc1cccc2sc3ccc(O)cc3c(=O)c12`, the growth in assay [1] was 64% (inactive); in assay [3], 40.4% (inactive); in assay [4], 20% (inactive); in assay [5] (10 µM), 58% (inactive); in assay [6], 14.9% (inactive); in [7], 5.13% (active). Besides, the growth in assay [8] is 92.5% (inactive); in assay [10] it was 14.3% (inactive); in assay [11] it was 73.4% (inactive); in assay [12], 36% (inactive); in assay [13], 78.8% (inactive); in assay [14], 52.8% (inactive). Also, the growth was 51.1% (inactive) in assay [15], 50.1% (inactive) in [16], 69.4% (inactive) in [17] and 45% (inactive) in assay [18].
